# From PubChem BioAssay
# “And” between values parts separate entries of the source, which are not always exact repeats. Identical values can stand only once. Results filed as inconclusive are left out. The source holds several records for some structures; these can differ, active in one and inactive in another. The list shows a part of the results. The source made the active and inactive calls.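 Rule for the calls, unless noted: active = GFP signal, as percent of the solvent control, above the screen mean plus 3 SD, about 149; inconclusive = no reading because the compound's own fluorescence upset strain identification; inactive = the rest.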
# Legend:
# [1] = rapamycin-like changes in RPL19A-GFP expression – cell-based, S. cerevisiae, multiplex flow cytometry, primary screen (AID 1862; in the data active = percent of DMSO control GFP below about 86%;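 note: lower values mimic rapamycin by blocking the RPL19A rise seen in DMSO cells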); conditions: S. cerevisiae RPL19A-GFP strain, flow cytometry fluorescence, 3 h; at 10 µM; stronger effect = lower value
# [2] = TOR pathway GLN3 branch reporter MEP2-GFP changes – S. cerevisiae, multiplex flow cytometry, primary screen (AID 1867;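 active = GFP response, as percent of the DMSO control, above the screen-wide mean plus 3 SD, about 139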;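 note: median GFP channel fluorescence of barcode-gated MEP2-GFP cells measured by flow cytometry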); conditions: S. cerevisiae MEP2-GFP strain, 3 h, at 10 µM, stronger effect = higher value, 100% means same as DMSO wells
# [3] = TOR pathway RTG branch CIT2 reporter changes – S. cerevisiae, GFP fusion, multiplex flow cytometry, primary screen (AID 1870;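 active = percent response above a set limit, the screen-wide mean plus 3 SD, cut at about 130% in these data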;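 note: barcoded CIT2-GFP strain pooled with four other GFP strains with rapamycin as positive control; median GFP fluorescence per well over plate mean of DMSO wells so 100% = DMSO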); conditions: S. cerevisiae CIT2-GFP expression, 3 h, at 10 µM, stronger effect = higher value
# [4] = TOR pathway LAP4-GFP level changes – S. cerevisiae, multiplex flow cytometry, primary screen (AID 1873); conditions: S. cerevisiae LAP4-GFP expression, 3 h, at 10 µM, stronger effect = higher value
# [5] = yeast AGP1-GFP level changes, GLN3 branch – cell-based, multiplex flow cytometry, S. cerevisiae, primary screen (AID 1887;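 active = GFP signal above the screen-wide mean plus 3 SD, that is over about 124.5% of the solvent control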;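 note: AGP1-GFP fusion strain of S. cerevisiae within a five-strain barcoded multiplex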); conditions: 3 h, at 10 µM, stronger effect = higher value
# [6] = hit retest on RPL19A-GFP reporter strain – cell-based, S. cerevisiae, flow cytometry, cherry picks, mother/daughter gates, confirmation (AID 2270;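 active = GFP response below 50% of the DMSO control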); conditions: 3 h, at 10 µM, stronger effect = lower value, 100 = same GFP as DMSO wells
# [7] = yeast TOR pathway reporter LAP4-GFP change – cell-based, cherry picks, flow cytometry, mother/daughter gates, confirmation (AID 2271;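 active = GFP response above 150% of the DMSO control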;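 note: ratio of sample to DMSO plate mean so 100% equals DMSO level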); conditions: S. cerevisiae LAP4-GFP strain, 3 h, at 10 µM, stronger effect = higher value, 100 means same as DMSO control
# [8] = TOR pathway reporter MEP2-GFP, retest of hits – S. cerevisiae, flow cytometry GFP, cherry picks, confirmation (AID 2272;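 active = GFP response above 150% of the DMSO control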;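 note: ratio of well signal to plate DMSO mean so 100% equals DMSO level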); conditions: S. cerevisiae MEP2-GFP strain, 3 h, at 10 µM, stronger effect = higher value
# [9] = TOR pathway CIT2 reporter hit retest – S. cerevisiae, GFP fusion, cherry picks, mother/daughter gates, confirmation (AID 2274;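 active = GFP response above 150% of the DMSO level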); conditions: S. cerevisiae CIT2-GFP strain, flow cytometry, 3 h, at 10 µM, stronger effect = higher value
# [10] = reduced mouse 2C T cell binding to pMHC/ICAM-1 vesicles – MLPCN validation set, flow cytometry, LFA-1/ICAM-1 modulator project, pilot screen (AID 2523;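 active = response below a set limit, under 55% cells CD8-positive and vesicle-bound, and CD8 cells' 90th-percentile brightness under 279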;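 for vesicle binding response: mean PE anti-B7-1 fluorescence of CD8+ cells relative to row control; 100% = QL9-loaded vesicles with DMSO vehicle in the same plate row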); conditions: 2C mouse CD8+ T cells, at 7 µM, stronger effect = lower value; double positive events: measured here: CD8+/vesicle+ event percentage
# [11] = biological target: Regulator of G-protein signaling 16 (Homo sapiens) (UniProt O15492); assay: small molecules altering RGS protein interactions with GNAO1 – biochemical, multiplexed beads, flow cytometry, RGS4/7/8/16/19, primary screen (AID 1504); conditions: multiplexed bead flow cytometry, measured here: RGS16 interaction, at 10 µM;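 note: fluorescently labeled Galpha-o bound to GDP with aluminium fluoride binding biotinylated RGS beads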
# [12] = biological target: Regulator of G-protein signaling 19 (Homo sapiens) (UniProt P49795); assay: as above; conditions: multiplexed bead flow cytometry, measured here: RGS19 interaction, at 10 µM
# [13] = biological target: Regulator of G-protein signaling 7 (Homo sapiens) (UniProt P49802); assay: as above; conditions: multiplexed bead flow cytometry, measured here: RGS7 interaction, at 10 µM
# [14] = biological target: Regulator of G-protein signaling 8 (Homo sapiens) (UniProt P57771); assay: as above; conditions: multiplexed bead flow cytometry, measured here: RGS8 interaction, at 10 µM
# [15] = interference with biotin-avidin bead interaction – biochemical, flow cytometry, bead-based, counter-screen for RGS protein interaction modulators (AID 1783;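 active = inhibition above 50%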;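 note: median green fluorescence of gated singlet beads compared with DMSO control wells; 0% = DMSO wells and 100% = complete loss of bead fluorescence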); conditions: streptavidin beads, fluorescein-biotin binding; at 10 µM, stronger effect = higher value
# [16] = biological target: Guanine nucleotide-binding protein G(o) subunit alpha (Homo sapiens) (UniProt P09471); assay: retest of RGS8-Galphao interaction hits – biochemical, multiplexed bead flow cytometry, single concentration, confirmation (AID 1836; in the data active = binding response below about 72% or above about 130%; inactive = in between;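 note: Galphao activated as GDP AlF4 complex before binding bead RGS8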); conditions: bead-based flow cytometry RGS8-Galphao binding, fluorescence; at 10 µM; actives lie on both sides
# Chain of Guanine nucleotide-binding protein G(o) subunit alpha (Homo sapiens) (P09471 whole entry, looked up): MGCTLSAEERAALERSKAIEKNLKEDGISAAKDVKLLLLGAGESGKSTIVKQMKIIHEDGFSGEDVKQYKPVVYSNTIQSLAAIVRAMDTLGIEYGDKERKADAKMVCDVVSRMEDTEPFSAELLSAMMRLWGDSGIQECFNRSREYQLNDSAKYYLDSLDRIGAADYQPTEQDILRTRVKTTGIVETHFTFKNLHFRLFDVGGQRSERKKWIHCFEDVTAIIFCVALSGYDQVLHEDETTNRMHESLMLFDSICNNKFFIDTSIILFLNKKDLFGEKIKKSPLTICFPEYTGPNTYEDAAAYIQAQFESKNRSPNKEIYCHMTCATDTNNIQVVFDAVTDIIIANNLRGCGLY
# [17] = biological target: Guanine nucleotide-binding protein G(o) subunit alpha (Homo sapiens) (UniProt P09471); assay: retest of RGS7-Galphao interaction hits – biochemical, multiplexed bead flow cytometry, single concentration, confirmation (AID 1837; in the data active = response below about 75% or above about 130%; inactive = in between;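 note: fluorescent Galphao activated with GDP and aluminum fluoride binding bead-coupled RGS7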); conditions: bead-based flow cytometry RGS7-Galphao binding; at 10 µM; actives lie on both sides
# [18] = biological target: Regulator of G-protein signaling 16 (Homo sapiens) + Guanine nucleotide-binding protein G(o) subunit alpha (Homo sapiens) (UniProt O15492+P09471); assay: RGS16 and Galphao interaction regulators – biochemical, single concentration, multiplexed bead flow cytometry, confirmation (AID 1838; in the data active = response below about 74% or above about 130%; inactive = in between;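 note: Galphao activated as the GDP aluminium fluoride complex binding bead-coupled RGS16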); conditions: bead-based flow cytometry, at 10 µM, actives lie on both sides
# Chain of Regulator of G-protein signaling 16 (Homo sapiens) + Guanine nucleotide-binding protein G(o) subunit alpha (Homo sapiens) (O15492 whole entry, looked up): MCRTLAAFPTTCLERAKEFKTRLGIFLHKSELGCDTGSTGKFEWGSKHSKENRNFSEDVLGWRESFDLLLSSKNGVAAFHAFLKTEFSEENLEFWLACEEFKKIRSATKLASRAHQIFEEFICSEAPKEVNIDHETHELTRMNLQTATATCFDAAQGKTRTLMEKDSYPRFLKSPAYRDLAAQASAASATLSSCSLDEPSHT
# Chain of Regulator of G-protein signaling 16 (Homo sapiens) + Guanine nucleotide-binding protein G(o) subunit alpha (Homo sapiens) (P09471 whole entry, looked up): as the sequence (P09471 whole entry, looked up) above
# [19] = biological target: Guanine nucleotide-binding protein G(o) subunit alpha (Homo sapiens) (UniProt P09471); assay: RGS4 and Galphao interaction regulators – biochemical, single concentration, multiplexed bead flow cytometry, confirmation (AID 1840; in the data active = binding response below about 74% or above about 130%; inactive = in between); conditions: at 10 µM, actives lie on both sides
# [20] = biological target: Guanine nucleotide-binding protein G(o) subunit alpha (Homo sapiens) + Regulator of G-protein signaling 19 (Homo sapiens) (UniProt P09471+P49795); assay: RGS19 interaction with Gαo, hit retest – biochemical, single point, multiplexed bead flow cytometry, confirmation (AID 1841; in the data active = response below about 50% or above about 160%; inactive = in between;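 note: 100% = no compound control and 0% = blank background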); conditions: bead-based flow cytometry RGS19-Galphao binding; at 10 µM; actives lie on both sides
# Chain of Guanine nucleotide-binding protein G(o) subunit alpha (Homo sapiens) + Regulator of G-protein signaling 19 (Homo sapiens) (P09471 whole entry, looked up): as above
# Chain of Guanine nucleotide-binding protein G(o) subunit alpha (Homo sapiens) + Regulator of G-protein signaling 19 (Homo sapiens) (P49795 whole entry, looked up): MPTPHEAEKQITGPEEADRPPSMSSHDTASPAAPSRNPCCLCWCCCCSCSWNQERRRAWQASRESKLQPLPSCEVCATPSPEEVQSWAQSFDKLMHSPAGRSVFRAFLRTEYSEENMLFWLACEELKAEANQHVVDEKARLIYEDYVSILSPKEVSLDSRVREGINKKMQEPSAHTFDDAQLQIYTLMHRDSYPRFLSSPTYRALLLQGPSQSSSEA
# [21] = measured here: daughter cell gate
# [22] = measured here: mother cell gate
# [23] = measured here: daughter cell gate response
# [24] = measured here: mother cell gate response
structure (smiles),measurement,setting,value
CN(C)CCCN1c2ccccc2Sc2ccc(Cl)cc21,percent of DMSO control GFP,[1],84.9% (active) and 109% (inactive)
same,GFP response vs DMSO,[2],148% (active) and 129% (inactive)
same,percent response of DMSO control,[3],88.6% (inactive) and 116% (inactive)
same,GFP response vs DMSO,[4],83.1% (inactive) and 94.1% (inactive)
same,"GFP response, % of DMSO",[5],91.5% (inactive) and 115% (inactive)
same,GFP response vs DMSO,[6],101% (inactive)
same,GFP response vs DMSO,[6]; [21],101%
same,GFP response vs DMSO,[6]; [22],102%
same,GFP response relative to DMSO,[7],95% (inactive)
same,GFP response relative to DMSO,[7]; [23],100%
same,GFP response relative to DMSO,[7]; [24],97.2%
same,GFP response vs DMSO,[8],100% (inactive)
same,"GFP response, % of DMSO",[9],106% (inactive)
same,"GFP response, % of DMSO",[9]; [21],103%
same,"GFP response, % of DMSO",[9]; [22],107%
same,double positive events,[10],64.9% and 70.6%
same,vesicle binding response,[10],163% (inactive) and 432% (inactive)
CC(=O)CSc1ncnc2c1cnn2-c1ccccc1,percent of DMSO control GFP,[1],90.6% (inactive)
same,GFP response vs DMSO,[2],116% (inactive)
same,percent response of DMSO control,[3],92.6% (inactive)
same,GFP response vs DMSO,[4],77.6% (inactive)
same,"GFP response, % of DMSO",[5],87.3% (inactive)
same,GFP response vs DMSO,[6],100% (inactive)
same,GFP response vs DMSO,[6]; [21],97.6%
same,GFP response vs DMSO,[6]; [22],100%
same,GFP response relative to DMSO,[7],106% (inactive)
same,GFP response relative to DMSO,[7]; [23],101%
same,GFP response relative to DMSO,[7]; [24],106%
same,GFP response vs DMSO,[8],99% (inactive)
same,"GFP response, % of DMSO",[9],93% (inactive)
same,"GFP response, % of DMSO",[9]; [21],92%
same,"GFP response, % of DMSO",[9]; [22],91.9%
same,double positive events,[10],57.9%
same,vesicle binding response,[10],221% (inactive)
C[C@]12C[C@H](O)[C@H]3[C@@H](CCC4=CC(=O)CC[C@@]43C)[C@@H]1CC[C@@H]2C(=O)CO,percent of DMSO control GFP,[1],96.3% (inactive)
same,GFP response vs DMSO,[2],110% (inactive)
same,percent response of DMSO control,[3],112% (inactive)
same,GFP response vs DMSO,[4],78.1% (inactive)
same,"GFP response, % of DMSO",[5],101% (inactive)
same,GFP response vs DMSO,[6],98.2% (inactive)
same,GFP response vs DMSO,[6]; [21],98.9%
same,GFP response vs DMSO,[6]; [22],98.7%
same,GFP response relative to DMSO,[7],94.1% (inactive)
same,GFP response relative to DMSO,[7]; [23],94.4%
same,GFP response relative to DMSO,[7]; [24],94%
same,GFP response vs DMSO,[8],98.3% (inactive)
same,"GFP response, % of DMSO",[9],105% (inactive)
same,"GFP response, % of DMSO",[9]; [21],105%
same,"GFP response, % of DMSO",[9]; [22],106%
same,double positive events,[10],70.2%
same,vesicle binding response,[10],222% (inactive)
COc1cc(C2/C(=C(\O)c3ccc4c(c3)CC(C)O4)C(=O)C(=O)N2Cc2ccco2)ccc1O (centres undefined),RGS16–Galpha-o binding response,[11],-10.7%
same,RGS19–Galpha-o binding response,[12],178%
same,RGS7–Galpha-o binding response,[13],17.7%
same,RGS8–Galpha-o binding response,[14],12.8%
same,inhibition,[15],1.5% (inactive)
same,binding response (% of control),[16],106% (inactive)
same,response (percent of control binding),[17],110% (inactive)
same,response (% of control binding),[18],109% (inactive)
same,binding response (% of control),[19],106% (inactive)
same,response (percent of control binding),[20],106% (inactive)
CCCCCCCC(=O)OCC(=O)[C@@]1(O)CC[C@H]2[C@@H]3CCC4=CC(=O)CC[C@]4(C)[C@H]3[C@@H](O)C[C@@]21C,percent of DMSO control GFP,[1],102% (inactive)
same,GFP response vs DMSO,[2],107% (inactive)
same,percent response of DMSO control,[3],98.9% (inactive)
same,GFP response vs DMSO,[4],96.6% (inactive)
same,"GFP response, % of DMSO",[5],98.3% (inactive)
same,GFP response vs DMSO,[6],96.5% (inactive)
same,GFP response vs DMSO,[6]; [21],95.9%
same,GFP response vs DMSO,[6]; [22],96.9%
same,GFP response relative to DMSO,[7],94.1% (inactive)
same,GFP response relative to DMSO,[7]; [23],92.9%
same,GFP response relative to DMSO,[7]; [24],96.4%
same,GFP response vs DMSO,[8],103% (inactive)
same,"GFP response, % of DMSO",[9],93.1% (inactive)
same,"GFP response, % of DMSO",[9]; [21],94%
same,"GFP response, % of DMSO",[9]; [22],92.6%
same,double positive events,[10],58.8%
same,vesicle binding response,[10],182% (inactive)
Cc1ncoc1C(=O)NCCC(c1ccccc1)c1ccccc1,inhibition,[15],0.1% (inactive)
same,binding response (% of control),[16],101% (inactive)
same,response (percent of control binding),[17],110% (inactive)
same,response (% of control binding),[18],101% (inactive)
same,binding response (% of control),[19],103% (inactive)
same,response (percent of control binding),[20],111% (inactive)
